Screening data deposited in PubChem BioAssay by National Center for Advancing Translational Sciences (NCATS).
IMPase cell inh: membrane-permeable compound that blocks inositol monophosphatase; CHO-M1 cells, IP1 accumulation, HTRF TR-FRET ratio; inhibition (IP1 accumulation), % at 46.1 µM; 120,000 tested, under 10 active; active means well fitted curve in the direction sought with a large enough effect in the signal ratio, not every such curve was filed as active; inconclusive means small, poorly fitted or top-dose-only effect, or a change in a side signal; inactive means no such curve, though single readings can be large or run the other way; the % refers to the signal ratio;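 further: cells stimulated with carbachol in lithium chloride buffer; plate controls were DMSO basal wells for no effect and reference inhibitor wells for full effect; higher means more IMPase inhibition seen as more IP1 and lower FRET ratio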
Target sequence (P97697 whole entry, looked up): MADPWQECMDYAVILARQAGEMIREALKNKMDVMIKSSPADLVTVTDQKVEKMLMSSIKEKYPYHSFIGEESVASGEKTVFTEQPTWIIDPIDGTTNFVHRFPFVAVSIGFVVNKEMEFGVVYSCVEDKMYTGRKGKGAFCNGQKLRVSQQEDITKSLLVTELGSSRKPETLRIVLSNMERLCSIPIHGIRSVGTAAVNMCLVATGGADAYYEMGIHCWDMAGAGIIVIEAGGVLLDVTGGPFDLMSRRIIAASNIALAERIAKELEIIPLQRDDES
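In this qHTS, compounds (final up to 46 uM) act on CHO-M1 cells that are then activated through the M1 receptor with carbachol, in pH 7.4 buffer containing 50 mM LiCl, for 30 min. IP1 accumulation is quantified by the IP-One immunoassay.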
ALDH1A1 block: blocks purified human ALDH1A1 activity. Potency, µM (highest dose often 75.3 µM), without a hit: at the top dose activity, negative = inhibition, most hits filed as inhibitors. P00352. 7.3% of 220,000 active. Purified ALDH1A1, NADH fluorescence, propionaldehyde substrate;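 further: potency means the concentration at half of the fitted maximal effect; plate controls were no enzyme wells and a reference inhibitor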
HPGD block: inhibitors of human 15-hydroxyprostaglandin dehydrogenase (HPGD). P15428. purified HPGD, NADH fluorescence kinetic, PGE2 substrate. Potency, µM, for inactives: at the top dose activity change, negative = inhibition, most hits filed as inhibitors. 4.3% of 150,000 active. AID 894; further: potency means the concentration at half of the fitted maximal effect
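NADH formation kinetics: reaction with 30 uM PGE2 and 1 mM NAD+ (final), 20 nM enzyme, Tris-HCl pH 8 with Tween 20, after 15 min compound preincubation at room temperature. Fluorescence change, last versus first of five reads.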
NPSR antag: neuropeptide S receptor (human) antagonism, cAMP. Q6W5P4. CHO-NPSR cells, cAMP TR-FRET, antagonist mode. Potency, µM (highest dose often 38.3 µM), for inactives: top-dose activity change, negative = inhibition, usual class: inhibitors. 1% of 220,000 active. AID 1461; active means well fitted curve in the direction sought with a large enough effect; inconclusive means small, poorly fitted or top-dose-only effect, or another doubt; inactive means no such curve, though single readings can be large; an effect the other way counts as inactive or inconclusive; further: potency means the concentration at half of the fitted maximal effect; nearly all actives have a fitted effect of over 50% in size
Target sequence (Q6W5P4 whole entry, looked up): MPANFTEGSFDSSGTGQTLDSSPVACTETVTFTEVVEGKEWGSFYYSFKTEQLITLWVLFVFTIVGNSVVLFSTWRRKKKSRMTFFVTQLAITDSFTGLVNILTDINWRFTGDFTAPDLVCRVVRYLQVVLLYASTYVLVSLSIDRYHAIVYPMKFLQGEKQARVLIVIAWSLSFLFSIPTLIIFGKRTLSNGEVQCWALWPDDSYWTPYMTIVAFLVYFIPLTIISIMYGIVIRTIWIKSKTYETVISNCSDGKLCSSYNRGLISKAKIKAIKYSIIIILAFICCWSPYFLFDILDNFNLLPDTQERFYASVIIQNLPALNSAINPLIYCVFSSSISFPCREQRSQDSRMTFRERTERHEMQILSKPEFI
IMPase Li cell: IMPase inhibition in cells with lithium potentiation | CHO-M1 cells, IP1 TR-FRET (IP-One), carbachol + lithium | Potency, µM (highest dose often 59.4 µM), for inactives: top-dose activity, negative = IMPase inhibition, usual class: inhibitors | 0.35% of 210,000 active | AID 1457; active means well fitted curve in the direction sought with a large enough effect; inconclusive means small, poorly fitted or top-dose-only effect, or another doubt; inactive means no such curve, though single readings can be large; an effect the other way counts as inactive or inconclusive;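 further: IP1 builds up when IMPase is blocked and the TR-FRET signal falls; potency means the concentration at half of the fitted maximal effect; plate controls were basal vehicle for no effect and high inhibitor control for full effect; nearly all actives have a fitted effect of over 50% in size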
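CHO cells stably expressing M1 receptor (2000/well) were cultured 16–30 h, then exposed to compounds with a small lithium addition for 30 min at 37C. IP1 was measured by TR-FRET competition; AC50 from Hill fits.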
PNC inhibitor: perinucleolar compartment assembly inhibition; activity change (PNC), negative = inhibition, % at 10 µM; PC3M PTB-GFP, PNC prevalence imaging, 16 h; active compounds read low; 3.1% of 140,000 active;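 active means readout at or below -70, meaning at least 70% loss of cells showing the perinucleolar compartment, a nuclear body marking cancer cells; inconclusive means readout between -30 and a set limit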;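 further: plate controls were DMSO wells for no effect and camptothecin positive control wells for full effect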
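PC3M cells stably expressing PTB-GFP, 750–1000 cells/well, treated 16 h at 37 °C with compound (23 nl of library stock), in duplicate. After paraformaldehyde fixation and Hoechst stain, imaged at 20x; PNC prevalence scored by image analysis.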
The depositor's hits bear a star; [ ] = another dose, or the depositor's remark. In the library only some 11% were active in any assay of this set; here they are far more common. Unless noted, the call rests on the fitted dose curve; in most records, active means well fitted inhibition curve with a large enough effect (not every such curve was filed as active); inconclusive means small, poorly fitted or top-dose-only effect, or another doubt; inactive means no such curve, though single readings can be large or run the other way. Unless noted, on the % scale 0 is the no-effect control and ±100 the full control effect.

What do the screens show for `COCCCNC(=O)CNC(=S)N(Cc1ccccc1F)C1CCCCC1`?
IMPase cell inh: -5; ALDH1A1 block: 14µM*; HPGD block: -4%; NPSR antag: -8%[46.1 µM]; IMPase Li cell: 26%[38.3 µM]; PNC inhibitor: 9

Results for O=C(CSc1ccc(-c2ccc3c(c2)OCO3)nn1)Nc1nccs1 ?
ALDH1A1 block: 16%; NPSR antag: -29%; IMPase Li cell: inconclusive

How did COc1ccc(NC2c3ncccc3C(=O)N2Cc2cccs2)cc1 (configuration not stated) do in these assays?
ALDH1A1 block: 3.2µM*; NPSR antag: 10%; IMPase Li cell: 11%

Results for CC(=O)c1c(C)cc(C)c(CSc2nc(C)cc(=O)[nH]2)c1C ?
IMPase cell inh: -5; ALDH1A1 block: -15%; HPGD block: inconclusive; NPSR antag: -13%[46.1 µM]; IMPase Li cell: 6%[38.3 µM]; PNC inhibitor: -112*

Results for Cc1ccc(O)c(N=Cc2cc(Cc3ccccc3)cc([N+](=O)[O-])c2O)c1 ?
ALDH1A1 block: 14µM*; NPSR antag: -17%; IMPase Li cell: 6%

What do the screens show for `N/C(=N\OC(=O)Oc1ccccc1)c1ccc([N+](=O)[O-])cc1`?
ALDH1A1 block: 1%; HPGD block: -2%; NPSR antag: 5%; IMPase Li cell: -2%; PNC inhibitor: -121*

How did O=C(Nc1ccccc1Br)c1ccccc1-c1ccccc1 do in these assays?
ALDH1A1 block: 4%; HPGD block: -2%; NPSR antag: -9%; IMPase Li cell: 17%; PNC inhibitor: inconclusive

How did O=c1oc2ccccc2c(NC(c2ccccc2)c2ccccc2)c1[N+](=O)[O-] do in these assays?
ALDH1A1 block: 22µM*; HPGD block: -15%; NPSR antag: -10%; IMPase Li cell: 8%; PNC inhibitor: 9

How did CN(C)CCC(=O)[C@@]1(O)CC[C@H]2[C@H]3CC=C4C[C@@H](O)CC[C@]4(C)[C@H]3CC[C@]21C do in these assays?
ALDH1A1 block: 0.32µM*; HPGD block: -11%; IMPase Li cell: -5%

How did Cc1cc2c(c(=O)n1Cc1ccccn1)C(c1ccc3c(c1)OCO3)C(C#N)=C(N)O2 (configuration not stated) do in these assays?
IMPase cell inh: 7; ALDH1A1 block: 13µM*; HPGD block: -12%; NPSR antag: -7%[46.1 µM]; IMPase Li cell: 8%[38.3 µM]; PNC inhibitor: -11

Results for Cc1cccc(N2C(=O)CC(Sc3nnc(C)s3)C2=O)c1 (configuration not stated) ?
IMPase cell inh: 13; ALDH1A1 block: 2.8µM*; HPGD block: 25µM*; NPSR antag: 11%; IMPase Li cell: 1%; PNC inhibitor: -7

How did CCCCOc1ccc(C(O)(CCC)CCN2CCOCC2)cc1 (configuration not stated) do in these assays?
ALDH1A1 block: 5.6µM*; HPGD block: 0%; NPSR antag: 10%; IMPase Li cell: 0%; PNC inhibitor: 4

Results for Cc1cc(NS(=O)(=O)c2ccc(NS(=O)(=O)c3ccc(CC(C)C)cc3)cc2)nc(C)n1 ?
ALDH1A1 block: 32µM*; NPSR antag: -3%; IMPase Li cell: 14%

How did COC(=O)[C@@H]1CCCN1C(=O)[C@H]1C[C@@H]1[C@H](NC(=O)OCc1ccccc1)c1ccccc1 do in these assays?
ALDH1A1 block: inconclusive; HPGD block: -3%; IMPase Li cell: -7%

What do the screens show for `CCOC(=O)c1sc(NC(=O)CCN2CCN(CC)CC2)c(C(=O)OCC)c1C`?
ALDH1A1 block: 10µM*; NPSR antag: -32%; IMPase Li cell: 14%

How did CCCC(=O)Nc1ccc(NC(=O)c2ccccc2Cl)nc1 do in these assays?
IMPase cell inh: inconclusive; ALDH1A1 block: -2%; HPGD block: -2%; NPSR antag: 2%[46.1 µM]; IMPase Li cell: 17%[38.3 µM]; PNC inhibitor: -84*

Results for COCCCNC(=O)c1ccc2c(=O)n(Cc3ccc4c(c3)OCO4)c(=S)[nH]c2c1 ?
IMPase cell inh: -4; ALDH1A1 block: 6%; HPGD block: -19%; NPSR antag: 6%[46.1 µM]; IMPase Li cell: inconclusive; PNC inhibitor: 10

What do the screens show for `S=C(Nc1ccc(N2CCOCC2)cc1)Nc1ccc2nc(-c3ccco3)c(-c3ccco3)nc2c1`?
IMPase cell inh: -7; ALDH1A1 block: 7.1µM*; HPGD block: inconclusive; NPSR antag: -8%[46.1 µM]; IMPase Li cell: 18%[38.3 µM]; PNC inhibitor: -21

How did N#CCC(CNc1ncc(C(F)(F)F)cc1Cl)OC(=O)c1ccc(Cl)cc1Cl (configuration not stated) do in these assays?
IMPase cell inh: -5; ALDH1A1 block: 1%; HPGD block: inconclusive; NPSR antag: inconclusive; IMPase Li cell: -1%; PNC inhibitor: -19

What do the screens show for `CN1CCN(c2ccc(NC(=O)c3cccs3)cc2)CC1`?
ALDH1A1 block: 0%; NPSR antag: -6%; IMPase Li cell: 10%

Results for CCC(=O)Nn1cnc2c(c1=O)C1(CCCCC1)Cc1ccccc1-2 ?
IMPase cell inh: -7; ALDH1A1 block: inconclusive; HPGD block: -1%; NPSR antag: inconclusive; IMPase Li cell: 39%[38.3 µM]; PNC inhibitor: -106*

Results for COCCCn1c(=O)/c(=C\c2ccccc2OC(F)F)s/c1=C(/C#N)C(=O)NCCOC ?
NPSR antag: -21%

Results for O=C1C2C(c3cccc(/C=C/c4ccccc4)c3)CC=CC2C(c2ccc3ccccc3c2)N1Cc1ccccc1 (configuration not stated) ?
NPSR antag: -26%

Results for CSc1nc2c(c(=O)[nH]1)C(c1ccccc1)C1=C(CC(C)(C)CC1=O)N2 (configuration not stated) ?
ALDH1A1 block: inconclusive; NPSR antag: -26%; IMPase Li cell: 6%

Results for Cc1nnc(NC(=O)CSCc2ccccc2)s1 ?
IMPase cell inh: 4; ALDH1A1 block: -2%; HPGD block: -8%; NPSR antag: -12%[46.1 µM]; IMPase Li cell: 26%[38.3 µM]; PNC inhibitor: -106*

How did N#Cc1nc(-c2cccc3ccccc23)oc1NCC1CCCO1 (configuration not stated) do in these assays?
NPSR antag: -36%

Results for O=C(c1cc2ccccc2o1)c1nc2c(n1O)CCCCC2 ?
IMPase cell inh: 8; ALDH1A1 block: -1%; HPGD block: 14µM*; NPSR antag: -12%[46.1 µM]; IMPase Li cell: 3%[38.3 µM]; PNC inhibitor: inconclusive

Results for CCOC(=O)/C(C#N)=C1\SS/C(=C(/C#N)C(=O)OCC)S1 ?
NPSR antag: 16%

What do the screens show for `O=C(C1CCCN(S(=O)(=O)c2ccc(Cl)cc2)C1)N(Cc1cccs1)C1CC1` (configuration not stated)?
IMPase cell inh: 10; ALDH1A1 block: inconclusive; HPGD block: -18%; NPSR antag: inconclusive; IMPase Li cell: 40%[38.3 µM]; PNC inhibitor: inconclusive
